In PubChem BioAssay AID1042 (National Center for Advancing Translational Sciences (NCATS), 2008):
Inconclusive results are not listed. Active and inactive are the calls of the source.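 How the source made its calls: active means raised CDH13 expression over DMSO controls, judged by fold change in triplicate runs, no set cutoff; inconclusive means doubtful CDH13 rise, criteria not stated; inactive means no rise, falls in expression ignored.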

experiment: CDH13 Derepression/Induction Secondary Assay for qHTS Assay for Epigenetic Modulators; conditions: H358 cells, CDH13 mRNA qPCR, 72 h; active compounds read high
Text: NIH Molecular Libraries Screening Centers Network [MLSCN] NIH Chemical Genomics Center [NCGC] MLSCN Grant: 1 X01 MH079860-01 Assay Provider: Elisabeth D. Martinez, University of Texas SW Medical Center NCGC Assay Overview: This secondary assay characterizes selected actives identified in the qHTS of the Locus Derepression (LDR) assay (PubChem AID 597). The LDR assay detects the derepression of a GFP reporter that is stably integrated in a region of the genome of murine c127i mammary cells that is presumably silenced. Compounds that cause derepression of the locus to express GFP are identified by enumerating GFP positive cells using a laser-scanning microplate cytometer. Selected LDR actives were assayed for the induction of CDH13 gene expression, a gene silenced by methylation of its promoter. Treatment of cells with DNA methyltransferase inhibitors, like 5-azadeoxycytidine, or with HDAC inhibitors, like trichostatin A, induce CDH13 gene expression. Compounds active in this assay may modulate components involved in DNA methylation, histone acetylation or gene transcription.
NCGC Assay Protocol Summary Exponentially growing H358 non-small cell lung cancer cells were treated daily with fresh media containing the indicated concentrations of compounds for 72 hr. Cellular RNA was extracted, quantified, DNAse treated and reverse transcribed. The resulting cDNA was amplified in TaqMan real time quantitative PCR assays (Applied Biosystems) containing validated primers specific for CDH13 (Hs00169908.m1). Reactions were performed on an ABI Prism 7900HT, with an initial 2 min preincubation at 50 C, followed by 10 min at 95 C and then 40 cycles of 95 C for 15 seconds and 60 C for 1 min. GAPDH and 18S ribosomal RNA were used as references. Gene expression was measured by fold-induction over control DMSO-treated samples (36-37 average cycle time). Increases corresponded to at least 2-3 cycle time differences over DMSO controls, which were in the measurable range. Decreases in expression were considered insignificant as measurement of the DMSO samples were at the low limit of detection. Reactions were run in triplicate and error bars represent standard deviations. For further details, see R.L. Johnson, W. Huang, A. Jadhav, C.P. Austin, J. Inglese, E.D. Martinez, A Quantitative High-Throughput Screen Identifies Potential Epigenetic Modulators of Gene Expression, Analytical Biochemistry (2007), doi: 10.1016/j.ab.2007.12.028

Fold change, active:
CC(C)C(=O)NC(c1ccco1)c1cc([N+](=O)[O-])c2cccnc2c1O (stereo not given) 9
CC(/C=C/C(=O)NO)=C\[C@@H](C)C(=O)c1ccc(N(C)C)cc1 256
CN1CCN(Cc2cc(Cl)c3cccnc3c2O)CC1 10
O=Nc1ccc(O)c2ncccc12 85
CC(C)C(=O)NC(c1ccco1)c1ccc2cccnc2c1O (stereo not given) 12
Nc1ncn([C@H]2C[C@H](O)[C@@H](CO)O2)c(=O)n1 9

Fold change, inactive:
O=C(CSc1cccc2cccnc12)NCc1ccccc1 2
O=C(CSc1cccc2cccnc12)N1CCCC1 1
CCN1CSC(=S)N(CC)C1 1
CN(C)C(=O)CSc1cccc2cccnc12 1
